The source of these data is publication PMC7862700, “An all-to-all approach to the identification of sequence-specific readers for epigenetic DNA modifications on cytosine”.

Common to all, as to assay: DAPPL (digital affinity profiling via proximity ligation, sequencing); 10 mM Tris-HCl pH 7.5, 50 mM NaCl, 1 mM DTT, 4% glycerol, room temperature, 30 min; GST-TFs on glutathione beads, 16-mer random dsDNA library, 0.1% formaldehyde crosslink after washing; high values mean tight binding
Common to all, as to settings: protein: recombinant; tags: N-terminal GST; dsDNA, one strand shown

One assay concerns the target T1, ERF (Homo sapiens, UniProt P50548 1-548).
T1 sequence: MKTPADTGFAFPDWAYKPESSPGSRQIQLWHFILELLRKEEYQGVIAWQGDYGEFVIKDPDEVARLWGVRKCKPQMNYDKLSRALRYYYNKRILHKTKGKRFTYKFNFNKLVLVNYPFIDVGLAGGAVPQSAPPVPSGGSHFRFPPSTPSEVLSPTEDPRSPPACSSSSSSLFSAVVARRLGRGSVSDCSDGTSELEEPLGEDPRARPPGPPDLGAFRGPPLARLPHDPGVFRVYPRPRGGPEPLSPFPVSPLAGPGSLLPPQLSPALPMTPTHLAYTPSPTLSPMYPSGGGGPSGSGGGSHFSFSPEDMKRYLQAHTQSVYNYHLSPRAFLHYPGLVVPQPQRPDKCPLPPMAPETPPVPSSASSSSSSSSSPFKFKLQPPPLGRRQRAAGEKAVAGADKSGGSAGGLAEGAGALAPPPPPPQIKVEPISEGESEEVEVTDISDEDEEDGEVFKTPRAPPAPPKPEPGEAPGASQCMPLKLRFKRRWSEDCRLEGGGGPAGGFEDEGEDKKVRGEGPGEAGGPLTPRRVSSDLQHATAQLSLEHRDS
The procedure, abridged: (§1)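 Human transcription factors fused to GST were expressed in yeast, captured on glutathione beads, given DNA barcodes and pooled with a GST-only negative control. Pools were incubated with 200 nmole of a 16-mer random double-stranded DNA library in Tris/NaCl/DTT/glycerol buffer at room temperature for 30 min. They were then washed, crosslinked with 0.1% formaldehyde, proximity-ligated (BsaI/T4 ligase, 1 h, 37 °C), PCR-amplified and sequenced on an Illumina NextSeq500. Binding signal is each 6-mer's read frequency for a factor divided by its frequency for the GST control.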

Another assay addresses T2, ETV3L (Homo sapiens, UniProt Q6ZN32 1-361).
T2 sequence: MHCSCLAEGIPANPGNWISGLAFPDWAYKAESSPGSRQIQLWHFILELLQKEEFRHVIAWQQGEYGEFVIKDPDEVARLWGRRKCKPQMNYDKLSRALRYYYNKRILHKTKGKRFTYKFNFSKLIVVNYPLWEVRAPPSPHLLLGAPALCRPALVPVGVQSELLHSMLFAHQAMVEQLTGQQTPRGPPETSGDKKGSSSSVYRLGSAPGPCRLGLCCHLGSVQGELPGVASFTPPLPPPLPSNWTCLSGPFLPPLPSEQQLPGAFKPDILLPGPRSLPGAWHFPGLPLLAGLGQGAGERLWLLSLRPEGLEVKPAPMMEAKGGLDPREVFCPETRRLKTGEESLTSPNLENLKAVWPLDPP
The procedure, abridged:
as §1

The target in another assay is T3, ETS2 (Homo sapiens, UniProt P15036 1-469).
T3 sequence: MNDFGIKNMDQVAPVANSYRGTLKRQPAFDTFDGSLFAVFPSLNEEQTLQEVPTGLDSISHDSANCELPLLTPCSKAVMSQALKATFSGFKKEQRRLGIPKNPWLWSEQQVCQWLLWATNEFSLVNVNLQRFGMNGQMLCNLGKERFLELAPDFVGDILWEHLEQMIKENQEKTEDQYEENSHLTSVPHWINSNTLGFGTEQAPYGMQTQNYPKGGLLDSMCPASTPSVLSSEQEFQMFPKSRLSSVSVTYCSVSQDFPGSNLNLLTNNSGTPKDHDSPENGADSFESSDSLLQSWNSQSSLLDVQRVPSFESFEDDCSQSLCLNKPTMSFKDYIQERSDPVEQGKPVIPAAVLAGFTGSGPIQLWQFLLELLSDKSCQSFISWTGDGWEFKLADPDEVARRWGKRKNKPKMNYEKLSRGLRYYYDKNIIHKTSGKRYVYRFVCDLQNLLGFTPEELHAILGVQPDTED
The procedure, abridged: as §1

The target of a further assay is T4, SPDEF (Homo sapiens, UniProt O95238 1-335).
T4 sequence: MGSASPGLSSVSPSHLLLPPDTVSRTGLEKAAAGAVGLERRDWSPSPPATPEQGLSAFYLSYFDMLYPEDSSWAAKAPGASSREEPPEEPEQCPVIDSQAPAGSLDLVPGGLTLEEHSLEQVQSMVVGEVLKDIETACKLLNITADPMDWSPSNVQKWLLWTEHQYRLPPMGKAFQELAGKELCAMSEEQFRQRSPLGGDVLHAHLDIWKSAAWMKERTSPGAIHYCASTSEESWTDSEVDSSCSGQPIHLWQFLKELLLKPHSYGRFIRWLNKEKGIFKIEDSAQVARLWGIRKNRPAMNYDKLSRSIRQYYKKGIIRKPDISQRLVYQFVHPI
Summed up:
as §1

In a further assay the target is T5, ETV7 (Homo sapiens, UniProt Q9Y603 1-341).
T5 sequence: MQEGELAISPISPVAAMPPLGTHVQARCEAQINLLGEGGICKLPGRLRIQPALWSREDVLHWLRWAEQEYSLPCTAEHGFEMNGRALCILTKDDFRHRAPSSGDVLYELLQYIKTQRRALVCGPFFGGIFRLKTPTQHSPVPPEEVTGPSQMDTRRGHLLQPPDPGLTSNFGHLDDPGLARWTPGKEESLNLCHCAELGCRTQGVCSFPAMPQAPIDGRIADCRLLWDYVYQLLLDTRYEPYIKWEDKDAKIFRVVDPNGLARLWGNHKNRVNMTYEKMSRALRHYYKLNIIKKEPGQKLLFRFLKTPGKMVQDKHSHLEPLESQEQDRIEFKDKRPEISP
The procedure, abridged: as §1

The next assay has as its target T6, ELF5 (Homo sapiens, UniProt Q9UKW6-2 1-255).
T6 sequence: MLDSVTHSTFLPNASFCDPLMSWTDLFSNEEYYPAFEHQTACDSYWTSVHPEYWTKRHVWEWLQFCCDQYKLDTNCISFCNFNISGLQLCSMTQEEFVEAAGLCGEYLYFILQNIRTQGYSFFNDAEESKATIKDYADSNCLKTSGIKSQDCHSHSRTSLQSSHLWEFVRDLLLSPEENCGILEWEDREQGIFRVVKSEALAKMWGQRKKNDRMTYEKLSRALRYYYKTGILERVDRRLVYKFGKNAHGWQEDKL
The procedure, abridged: as §1

The target in a further assay is T7, ETV3 (Homo sapiens, UniProt P41162-2 1-143).
T7 sequence: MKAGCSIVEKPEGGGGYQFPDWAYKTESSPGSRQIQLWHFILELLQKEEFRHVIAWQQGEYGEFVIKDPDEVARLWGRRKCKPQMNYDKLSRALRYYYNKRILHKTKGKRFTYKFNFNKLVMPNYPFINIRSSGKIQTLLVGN
The procedure, abridged: as §1

For the next assay, the target named is ETV6 (Homo sapiens, UniProt P41212 1-452). The procedure, abridged: as §1
ETV6, sequence (P41212 whole entry): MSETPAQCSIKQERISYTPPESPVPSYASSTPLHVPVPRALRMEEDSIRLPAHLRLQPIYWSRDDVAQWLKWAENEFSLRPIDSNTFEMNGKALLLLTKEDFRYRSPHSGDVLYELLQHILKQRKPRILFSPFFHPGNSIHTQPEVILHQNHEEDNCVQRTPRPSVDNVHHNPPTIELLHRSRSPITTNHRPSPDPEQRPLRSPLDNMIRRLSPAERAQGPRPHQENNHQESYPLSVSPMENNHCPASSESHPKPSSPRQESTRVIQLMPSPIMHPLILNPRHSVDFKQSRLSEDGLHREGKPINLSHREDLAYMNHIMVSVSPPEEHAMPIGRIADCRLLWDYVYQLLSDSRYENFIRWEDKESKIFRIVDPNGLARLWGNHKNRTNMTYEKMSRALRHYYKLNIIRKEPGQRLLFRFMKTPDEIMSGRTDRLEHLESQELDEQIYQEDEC

Take CTACCC: the binding signal with ERF was 1.29 fold enrichment (6-mer frequency, TF over GST control); in the assay with ETV3L, 1.32 fold enrichment (6-mer frequency, TF over GST control); in the assay with ETS2, 1.38 fold enrichment (6-mer frequency, TF over GST control); in the assay with SPDEF, 1.29 fold enrichment (6-mer frequency, TF over GST control); with ETV7, 1.23 fold enrichment (6-mer frequency, TF over GST control); with ELF5, 1.29 fold enrichment (6-mer frequency, TF over GST control). The binding signal with ETV3 is 1.28 fold enrichment (6-mer frequency, TF over GST control); with ETV6, 1.21 fold enrichment (6-mer frequency, TF over GST control).

With TTGACC, the binding signal in the assay with ERF is 1.45 fold enrichment (6-mer frequency, TF over GST control); in the assay with ETV3L it was 1.46 fold enrichment (6-mer frequency, TF over GST control); in the assay with ETS2, 1.4 fold enrichment (6-mer frequency, TF over GST control); with SPDEF, 1.52 fold enrichment (6-mer frequency, TF over GST control); in the assay with ETV7, 1.35 fold enrichment (6-mer frequency, TF over GST control); with ELF5, 1.37 fold enrichment (6-mer frequency, TF over GST control). Also, the binding signal in the assay with ETV3 is 1.44 fold enrichment (6-mer frequency, TF over GST control); with ETV6, 1.41 fold enrichment (6-mer frequency, TF over GST control).

As to CGACCT, the binding signal is 1.47 fold enrichment (6-mer frequency, TF over GST control) with ERF; 1.75 fold enrichment (6-mer frequency, TF over GST control) with ETV3L; 1.41 fold enrichment (6-mer frequency, TF over GST control) in the assay with ETS2; 1.44 fold enrichment (6-mer frequency, TF over GST control) with SPDEF; 1.54 fold enrichment (6-mer frequency, TF over GST control) with ETV7; 1.58 fold enrichment (6-mer frequency, TF over GST control) in the assay with ELF5. In addition, the binding signal is 1.53 fold enrichment (6-mer frequency, TF over GST control) in the assay with ETV3 and 1.5 fold enrichment (6-mer frequency, TF over GST control) with ETV6.

Take TATATG: the binding signal in the assay with ERF was 1.48 fold enrichment (6-mer frequency, TF over GST control); with ETV3L, 1.35 fold enrichment (6-mer frequency, TF over GST control); with ETS2, 1.38 fold enrichment (6-mer frequency, TF over GST control); with SPDEF it was 1.29 fold enrichment (6-mer frequency, TF over GST control); with ETV7, 1.29 fold enrichment (6-mer frequency, TF over GST control); with ELF5, 1.39 fold enrichment (6-mer frequency, TF over GST control). Moreover, the binding signal with ETV3 was 1.41 fold enrichment (6-mer frequency, TF over GST control); with ETV6, 1.34 fold enrichment (6-mer frequency, TF over GST control).

On to CCGATC, for which the binding signal was 1.17 fold enrichment (6-mer frequency, TF over GST control) with ERF; 1.13 fold enrichment (6-mer frequency, TF over GST control) in the assay with ETV3L; 1.18 fold enrichment (6-mer frequency, TF over GST control) with ETS2; 1.22 fold enrichment (6-mer frequency, TF over GST control) with SPDEF; 1.31 fold enrichment (6-mer frequency, TF over GST control) with ETV7; 1.1 fold enrichment (6-mer frequency, TF over GST control) with ELF5. Also, the binding signal with ETV3 is 1.25 fold enrichment (6-mer frequency, TF over GST control); with ETV6, 1.17 fold enrichment (6-mer frequency, TF over GST control).

For CGAATT, the binding signal is 1.28 fold enrichment (6-mer frequency, TF over GST control) with ERF; 1.28 fold enrichment (6-mer frequency, TF over GST control) in the assay with ETV3L; 1.14 fold enrichment (6-mer frequency, TF over GST control) in the assay with ETS2; 1.28 fold enrichment (6-mer frequency, TF over GST control) with SPDEF; 1.31 fold enrichment (6-mer frequency, TF over GST control) with ETV7; 1.17 fold enrichment (6-mer frequency, TF over GST control) in the assay with ELF5. For the same sequence, the binding signal in the assay with ETV3 is 1.22 fold enrichment (6-mer frequency, TF over GST control); in the assay with ETV6, 1.08 fold enrichment (6-mer frequency, TF over GST control).

For ACTGCG, the binding signal with ERF was 1.26 fold enrichment (6-mer frequency, TF over GST control); with ETV3L, 1.26 fold enrichment (6-mer frequency, TF over GST control); in the assay with ETS2 it was 1.35 fold enrichment (6-mer frequency, TF over GST control); in the assay with SPDEF, 1.24 fold enrichment (6-mer frequency, TF over GST control); with ETV7, 1.21 fold enrichment (6-mer frequency, TF over GST control); with ELF5 it was 1.25 fold enrichment (6-mer frequency, TF over GST control). For the same sequence, the binding signal with ETV3 was 1.25 fold enrichment (6-mer frequency, TF over GST control); with ETV6, 1.18 fold enrichment (6-mer frequency, TF over GST control).

For CCGTAC, the binding signal with ERF was 1.39 fold enrichment (6-mer frequency, TF over GST control); in the assay with ETV3L it was 1.25 fold enrichment (6-mer frequency, TF over GST control); in the assay with ETS2 it was 1.32 fold enrichment (6-mer frequency, TF over GST control); with SPDEF, 1.41 fold enrichment (6-mer frequency, TF over GST control); with ETV7, 1.32 fold enrichment (6-mer frequency, TF over GST control); with ELF5, 1.46 fold enrichment (6-mer frequency, TF over GST control). Further, the binding signal with ETV3 is 1.36 fold enrichment (6-mer frequency, TF over GST control); with ETV6, 1.33 fold enrichment (6-mer frequency, TF over GST control).
